Assay outcomes (PubChem)
CF NFkB block: inhibitors of cystic fibrosis induced NF-kB | inhibition, % at 5 µM | KKLEB NF-kB-GFP reporter, PAF-induced, GFP fluorescence overnight | actives 0.86% (n = 360,000);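 active = at least 50% inhibition at 5 µM, scaled per plate between neutral and stimulator controls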;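 also: PAF is a Pseudomonas aeruginosa culture filtrate used as stimulus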
TRPM1 prom inh: inhibitors of MITF-driven TRPM1 promoter in melanoma cells. SK-MEL-5 TRPM1 promoter luciferase, 24 h. inhibition, % at 12.5 µM. actives 0.83% (n = 330,000);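 active = mean inhibition across replicates of 60% or more, whatever share of single replicates reaches that level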
KKLEB cytotox: counter-screen for CF NF-kB inhibitors: cytotoxicity. KKLEB CF airway cells viability, ATPlite luminescence, overnight; stronger effect = lower value; cells stimulated with P. aeruginosa culture filtrate. activity change (cytotoxicity), % at 5 µM. actives 0.36% (n = 360,000). AID 602141;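 active = corrected activity change at or below -50% at 5 µM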
Shn3 3UTR inh: inhibitors of Schnurri-3 3'UTR reporter in osteoblasts. Clone20 osteoblast Shn3 3'UTR firefly luciferase, 24 h. actives 0.52% (n = 360,000). inhibition, % at 12.5 µM;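 active = mean inhibition of at least 75% with every replicate also reaching 75%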
Peg3 promoter: Peg3 promoter activity inhibition | HeLa PEG-Prom luciferase reporter, luminescence, overnight | inhibition, % at 20 µM | actives 1.7% (n = 360,000) | AID 588405;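 active = inhibition of at least 50% at 20 µM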
HIF-2a inh: blocks HIF-2a reporter activity; inhibition, % at 18.8 µM; 786-0 RCC cells HIF-2a reporter, luciferase luminescence, overnight; actives 0.72% (n = 360,000); AID 624352;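 active = inhibition of the luminescence signal of 40% or more relative to plate controls, in a single-dose primary screen at 18.75 µM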
Mdm2 MdmX conf: Mdm2/MdmX (human) interaction inhibition, confirmed; shares compounds with HIF-2a inh; SaOS-2 split-luciferase Mdm2/MdmX complementation, luminescence; inhibition, % at 8 µM; actives 99% (n = 740); AID 504601;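 active = mean inhibition of the luminescence signal across two replicates at or above 26 percent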
HIF-2a conf: confirmation of HIF-2a inhibitors. shares compounds with HIF-2a inh. 786-0 RCC cells, HIF-2a luciferase reporter luminescence, overnight. inhibition, % at 18.8 µM. actives 56% (n = 1,800);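 active = mean inhibition across four replicates of at least 40 percent at the single tested concentration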
HIF-1a counter: counter-screen for HIF-2a inhibitors: HIF-1a inhibition in MiaPaCa-2 cells; shares compounds with HIF-2a inh; MiaPaCa-2 HIF-1a luciferase reporter, desferoxamine, overnight; inhibition, % at 18.8 µM; actives 72% (n = 1,800); AID 651589;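 active = mean inhibition of the reporter signal across four replicates at the single tested dose of 50% or more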
Each line names hits and unclear results; the compound was inactive in the other large screens (follow-up assays come after a bar, where shown). Shown are actives, neighbours in structure and some others; about 2.8% of the full set was active somewhere.

O=C(NCCCN1CCOCC1)c1cc(-c2ccc(Br)cc2)on1	HIF-2a inh 58 | HIF-2a conf inactive | HIF-1a counter 62
O=C(CN1C(=O)c2ccccc2S1(=O)=O)c1ccc(Cl)cc1Cl	TRPM1 prom inh 87.0, HIF-2a inh 54.9 | HIF-2a conf 82.4 | HIF-1a counter 89.8
CC(C)NCC(O)Cn1c2c(c3ccccc31)CCc1c-2cnn1-c1ccccc1 (stereo not given)	TRPM1 prom inh 85, Peg3 promoter 104, HIF-2a inh 41 | HIF-2a conf inactive | HIF-1a counter 105
O=C(N/N=C/c1ccc([N+](=O)[O-])s1)c1ccncc1	TRPM1 prom inh inconclusive
COc1ccccc1Sc1nc(-c2ccccn2)ncc1OC	none
O=C1C(=O)c2c(C(=O)c3ccccc3)coc2-c2ccccc21	none
O=C(N/N=C/c1ccc([N+](=O)[O-])s1)c1cccc(Br)c1	TRPM1 prom inh 82 | Mdm2 MdmX conf 63
COC(=O)COc1ccc(/C=N/NC(=O)c2ccc(N(Cc3ccccc3)S(C)(=O)=O)cc2)cc1	HIF-2a inh 64 | HIF-2a conf inactive | HIF-1a counter inactive
COCCOC(=O)c1c(N)n(CCCN2CCOCC2)c2nc3ccccc3nc12	none
COC(=O)c1ccc(C(=O)OC)c(-n2c(=O)c3ccccc3c3ccccc3c2=O)c1	HIF-2a inh 45 | HIF-2a conf 52 | HIF-1a counter inactive
CSc1ccc(/C=N/Nc2cccc(C(=O)O)c2)cc1	TRPM1 prom inh 79.2, Peg3 promoter 68.0, HIF-2a inh 71.5 | HIF-2a conf 85.3 | HIF-1a counter inactive
Nc1ccccc1C#CC(=O)c1ccccc1	CF NFkB block 89.1, TRPM1 prom inh 92.7, KKLEB cytotox -85.0, Shn3 3UTR inh 99.2, Peg3 promoter 103.8, HIF-2a inh 89.3 | Mdm2 MdmX conf 103.5 | HIF-2a conf 57.2 | HIF-1a counter 105.0
O=c1c2ccccc2nc(/C=C/c2ccc([N+](=O)[O-])o2)n1CCCO	TRPM1 prom inh 98, Shn3 3UTR inh 96, Peg3 promoter 104, HIF-2a inh 80 | HIF-2a conf 54 | HIF-1a counter 106
O=C(NCCS(=O)(=O)NCCc1ccccc1)c1ccc2c(c1)OCO2	none
N#CC1C=Cc2ccccc2N1C(=O)c1ccccc1 (stereo not given)	none
COC(=O)CCS(=O)(=O)c1nc(-c2ccccc2)cc(C(F)(F)F)n1	CF NFkB block 87.0, TRPM1 prom inh 94.0, KKLEB cytotox -60.0, Peg3 promoter 107.1, HIF-2a inh 87.6 | Mdm2 MdmX conf 103.2 | HIF-2a conf 98.6 | HIF-1a counter 107.0
COc1ccc(-c2csc3ncn(-c4cccc(C)c4)c(=O)c23)cc1OC	HIF-2a inh 41.2 | HIF-2a conf inactive | HIF-1a counter inactive
CC1=C(C(=O)Nc2ccc([N+](=O)[O-])cc2)C(c2cccc(C(F)(F)F)c2)NC(=S)N1c1ccccc1 (stereo not given)	Peg3 promoter 88, HIF-2a inh 56 | HIF-2a conf inactive | HIF-1a counter 60
NNC(=O)c1ccc(CSc2cccc3cccnc23)cc1	none
CCOc1ccc(C(=O)c2ccccc2C(=O)O)cc1OCC	none
Cc1cc(OCC(=O)N(Cc2cccs2)C2CCS(=O)(=O)C2)ccc1Cl (stereo not given)	none
O=C(O)c1ccc(COc2ccccc2Cl)cc1	none
COc1cc2c(cc1OC)C(c1ccccc1)N(C(=O)CCl)CC2 (stereo not given)	TRPM1 prom inh 93, Peg3 promoter 102, HIF-2a inh 93 | HIF-2a conf 99 | HIF-1a counter 106
O=C(OCn1ncc(Cl)c(Cl)c1=O)c1ccccc1Cl	CF NFkB block 98.7, TRPM1 prom inh 110.9, KKLEB cytotox -89.9, Shn3 3UTR inh 98.8, Peg3 promoter 101.5, HIF-2a inh 95.4 | HIF-2a conf 98.0 | HIF-1a counter 106.0
CN(C(=O)CSc1nnc(COc2ccccc2F)n1N)C1CCS(=O)(=O)C1 (stereo not given)	none
CC(/C=N/NC(=O)c1ccc(Cn2cc([N+](=O)[O-])cn2)o1)=C\c1ccccc1	none
CC(C)(C)c1cc(CCC(=O)NNC(=O)c2ccncc2)cc(C(C)(C)C)c1O	none
CCOC(=O)c1c(NC(=O)/C=C/C(=O)O)sc(C)c1-c1ccc(C(C)(C)C)cc1	CF NFkB block 66, KKLEB cytotox -86 | Mdm2 MdmX conf 103
CC(=NNC(=S)Nc1cccc(Cl)c1)c1ccccn1	Peg3 promoter 93, HIF-2a inh 72 | HIF-2a conf inactive | HIF-1a counter inactive
CC1=CC(C)(C)Nc2ccc(OC(=O)c3cccnc3)cc21	Peg3 promoter 57, HIF-2a inh 75 | HIF-2a conf 86 | HIF-1a counter 94
COc1ccc(NS(=O)(=O)c2cccc(C(=O)NN=C(C)c3ccco3)c2)cc1	none
COc1ccc(C2C(C#N)=C(N)Oc3cc(O)ccc32)cc1 (stereo not given)	none
C/C(=N\Nc1cc(C)nc(-c2ccccc2O)n1)c1ccccc1O	CF NFkB block 80 | Mdm2 MdmX conf 73
c1ccc(CNc2nc(-c3cccnc3)nc3ccccc23)cc1	none
O=C(Cn1ncc(Cl)c(Cl)c1=O)c1ccc(Cl)cc1	TRPM1 prom inh 80, Peg3 promoter 108, HIF-2a inh 96 | HIF-2a conf inactive | HIF-1a counter 106
c1ccc2cc(N3CCCCC3)ccc2c1	none
CC(=O)n1cc(N(C(=O)CCl)c2ccc(Cl)cc2)c2ccccc21	CF NFkB block 98, KKLEB cytotox -94, Peg3 promoter 108, HIF-2a inh 83 (no result: TRPM1 prom inh) | HIF-2a conf 98 | HIF-1a counter 108
CCN1C(=O)[C@H]2[C@@H](c3ccc(C)cc3)N[C@]3(CCCN(CCC(C)C)C3=O)[C@H]2C1=O	none (no result: TRPM1 prom inh)
Cc1scc(C(=O)N/N=C/c2ccc([N+](=O)[O-])o2)c1C	TRPM1 prom inh 100, HIF-2a inh 61 | HIF-2a conf 62 | HIF-1a counter 84
Cc1ccc(/C=C2/Sc3ccccc3N(CC(=O)NCC3CCCO3)C2=O)cc1 (stereo not given)	none
CC1=CC(C)(C)Nc2ccc(OC(=O)CN3C(=O)CCC3=O)cc21	HIF-2a inh 74 | HIF-2a conf 88 | HIF-1a counter 90
CC(C)CC1COC(=O)N1 (stereo not given)	none
